# High-throughput results deposited in PubChem by National Center for Advancing Translational Sciences (NCATS).
# Nrf2 ARE act = activates Nrf2 signaling; AID 624171; AREc32 ARE-luciferase reporter (MCF7-derived line), luminescence, 24 h; Potency, µM (top dose mostly 46.1 µM), inactives show at the top dose activation, usual class: activators; 0.31% of 410,000 active; also: % of control where 0% means no effect; nearly all actives have a fitted effect of over 65% in size
#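 AREc32 cells carrying an ARE-driven firefly luciferase, 1000 cells/well in OPTI-MEM with 5% FBS, dosed after overnight attachment and incubated 24 hr at 37 deg C. Steady-Glo luminescence read after 30 min at RT.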
# ELG1 repair inh = ELG1-dependent DNA repair inhibition; 2.3% of 330,000 active; Potency, µM (titrated, usually from 46.1 µM), for inactives: at the highest dose activity change, negative = inhibition, usual class: inhibitors; HEK293T ELG1-luciferase reporter, luminescence, 16 h; DNA damage induced by 5-fluorouridine; also: % is scaled to controls: 0 for no effect and ±100 for the full control effect; nearly all actives have a fitted effect of over 55% in size
#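 Overnight (16 hr) co-exposure of 2,000 cells/well to 5-fluorouridine and compound at 37 °C preceded detection. Luciferase was quantified via ONE-Glo luminescence; loss of signal denotes inhibition.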
# A549 tox = counter-screen for Nrf2 inhibitors: cytotoxicity in A549 cells; A549 ARE-Fluc cells, CellTiter-Fluor viability, 18-24 h; Potency, µM (doses to about 46 µM), for inactives: top-dose activity change, negative = cytotoxicity, hits mostly inhibitors; 0.16% of 390,000 active; AID 504648; also: % is scaled to controls: 0 for no effect and ±100 for the full control effect
#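 Cytotoxicity counterscreen: CellTiter-Fluor fluorescence was measured in A549 ARE_Fluc cells after 18-24 h of compound exposure in a concentration series. The subsequent BugLite luminescent read reports ARE-luciferase activity.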
# Nrf2 inh = Nrf2 pathway inhibition; 2.1% of 360,000 active; AID 504444; A549 ARE-Fluc reporter, luciferase luminescence, 18-24 h; Potency, µM (highest dose often 46 µM), for the others: top-dose activity change, negative = inhibition, most hits filed as inhibitors; also: % is scaled to controls: 0 for no effect and ±100 for the full control effect; nearly all actives have a fitted effect of over 60% in size
#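 In this cell-based qHTS, ARE-driven firefly luciferase in A549 cells reports Nrf2 activity; the luminescent signal after BugLite lysis is the measured value, with a prior CellTiter-Fluor read for cell health.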
# mIDH1 inhibitor = blocks human mutant IDH1 R132H enzyme; AID 602179; Potency, µM (top dose mostly 76.6 µM), for the others: at the highest dose activity change, negative = inhibition, actives largely listed as inhibitors; IDH1-R132H enzyme, NADPH consumption, diaphorase/resazurin fluorescence; 0.093% of 390,000 active; O75874; also: % is scaled to controls: 0 for no effect and ±100 for the full control effect; nearly all actives have a fitted effect of over 65% in size
# Target sequence (O75874 whole entry R132H, stated change not applied): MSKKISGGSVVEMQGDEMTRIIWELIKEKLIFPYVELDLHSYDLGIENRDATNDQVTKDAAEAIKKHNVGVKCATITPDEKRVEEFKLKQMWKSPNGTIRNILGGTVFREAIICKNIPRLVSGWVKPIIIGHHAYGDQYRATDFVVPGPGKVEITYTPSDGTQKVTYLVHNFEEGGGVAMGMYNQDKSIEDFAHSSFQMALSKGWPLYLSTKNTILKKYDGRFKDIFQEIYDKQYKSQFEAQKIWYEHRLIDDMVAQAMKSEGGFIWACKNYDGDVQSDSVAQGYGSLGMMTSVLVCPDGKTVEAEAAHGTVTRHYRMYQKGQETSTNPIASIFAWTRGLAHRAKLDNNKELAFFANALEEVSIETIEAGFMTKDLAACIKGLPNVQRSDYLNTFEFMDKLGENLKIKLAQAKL
#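 IDH1-R132H (0.5 ug/mL) preincubated 30 min with compound, then NADPH (0.016 mM) and alpha-KG (2 mM) added; 80 min at RT, pH 7.5. Remaining NADPH coupled via diaphorase/resazurin to fluorescence (540/590 nm); concentration-response curves normalized to no-enzyme control.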
# * hit, by the source's call; ? = inconclusive; nt = not tested or not shown; [ ] = another dose, or the depositor's remark. Shown are actives, neighbours in structure and some others; about 3.8% of the full set was active somewhere. Calls follow the shape of the dose curve; as a rule, active = well fitted curve in the direction sought with a large enough effect; inconclusive = small, poorly fitted or top-dose-only effect, or another doubt; inactive = no such curve, though single readings can be large; an effect the other way counts as inactive or inconclusive. Potency is read from the fitted curve at half-maximal effect.
SMILES,Nrf2 ARE act,ELG1 repair inh,A549 tox,Nrf2 inh,mIDH1 inhibitor
Oc1cccc(-c2nc(-c3cccs3)c(-c3cccs3)[nH]2)c1,-2%,nt,-2%,12%,2%
CCCC(=O)Nc1nc(C)c(-c2csc(Nc3ccccc3OC)n2)s1,0%,23µM*,-3%,11%,3%
COc1cccc(OC)c1C1=CC(=O)C[C@H](c2ccc3c(c2)OCO3)C1,6%,9.2µM*,7%,-12%,5%
COc1ccc2cc3cc(C(=O)NCCc4ccc(OC)c(OC)c4)oc3nc2c1,-1%,5.2µM*,-4%,?,6%
O=c1[nH]c(/C=C/c2ccc(OC(F)F)cc2)nc2c1cnn2-c1ccccc1,0%,?,-15%,16µM*,5%
Cc1ccccc1CN1CCc2c(OCC(=O)N3CCCc4ccccc43)cccc2C1=O,0%,?,-16%,?,-9%
O=C(NCCC1=CCCCC1)c1ccc(Cl)c(S(=O)(=O)N2CCOCC2)c1,3%,?,6%,?,-1%
CC(=O)N1CCc2cc(S(=O)(=O)NCCC3=CCCCC3)ccc21,-1%,nt,-11%,3.7µM*,2%
CCOc1ccc(C2c3c(oc4cc(C)c(C)cc4c3=O)C(=O)N2c2ccccn2)cc1 (stereo not drawn),0%,nt,-4%,10%,3%
CN1\C(=C/C=C/C=C/C=[N+](C)C)C(C)(C)c2ccccc21,?,-24%,?,?,46µM*
Cc1ccc(NS(=O)(=O)c2ccc(C(=O)N3CCN(c4ccccn4)CC3)cc2)cc1,2%,15µM*,-8%,nt,-2%
COc1ccc(-c2sc3ccc(OC)cc3c2C#Cc2cncn2C)cc1,5%,5.8µM*,-2%,?,8%
O=C1NC(=O)C(=C2CCOC2=O)N1,-1%,nt,nt,nt,-2%
CC1(C)CC(=O)C2=C(C1)OC1=C(C(=O)CC(C)(C)C1)C2c1ccc(O)c([N+](=O)[O-])c1,-1%,?,-11%,-12%,13%
COc1c(Br)cc(Br)cc1/C=N/NC(=O)c1ccncc1,1%,-8%,-2%,-6%,-2%
CC(/C=C/c1ccc(N(C)C)cc1)=N/N=C1/NC(=O)CC(C(=O)Nc2ccc(Cl)cc2)S1 (stereo not drawn),13%,?,18µM*,?,-4%
Cc1ccc(S(=O)(=O)N2CCN(c3nc(-c4cccs4)nc4c3ncn4COC(=O)C(C)(C)C)CC2)cc1,nt,nt,12%,6%,nt
O=C(Nc1ccc(S(=O)(=O)N2CCN(Cc3ccccc3)CC2)cc1)c1cnccn1,0%,?,-13%,4.1µM*,-2%
O=S(=O)(NCC(c1ccco1)N1CCN(c2ccccc2F)CC1)c1ccccc1 (stereo not drawn),-1%,-10%,-8%,-6%,-2%
COc1ccccc1NC(=O)CSc1nc2ccccc2c(=O)n1CC1CCCO1 (stereo not drawn),0%,-6%,-2%,-20%,-2%
COc1ccc(-c2nc3ccccc3n2Cc2ccccc2)cc1COc1ccc(NC(C)=O)cc1,nt,nt,-8%,?,nt
Cc1nn(-c2ccccc2)c(C)c1C(=O)OC(C)C(=O)NC1CCCCC1 (stereo not drawn),1%,?,-21%,18µM*,6%
COc1cccc(CNC(=O)CCc2c(C)nc3c4c(C)cc(C)nc4nn3c2C)c1,0%,nt,-11%,-11%,nt
CCN1CCN(CC(O)COc2ccc3c(c2)CCC3)CC1 (stereo not drawn),0%,-7%,14%,7%,6%
O=C(Nc1ncccc1O)c1ccc(S(=O)(=O)Nc2ccccc2)cc1,11µM*,?,0%,-21%,4%
SMILES,Nrf2 ARE act,ELG1 repair inh,A549 tox,Nrf2 inh,mIDH1 inhibitor
O=C(OCn1ncc(Cl)c(Cl)c1=O)c1ccc(C(F)(F)F)cc1,10µM*,?,-16%,3%,-6%
CCCc1nnc(NC(=O)c2cc(=O)c3cc(C)c(C)cc3o2)s1,0%,nt,1%,9%,4%
Cc1ncc(CN2CCC(C(=O)Nc3ccc(-n4cccn4)cc3)CC2)s1,0%,4%,2%,2%,2%
Cc1ccc(S(=O)(=O)c2nnn3c2nc(NCc2ccccc2Cl)c2sccc23)cc1,-1%,nt,6%,-10%,-5%
Cc1onc(-c2ccccc2Cl)c1C(=O)NCCCc1ccccc1,0%,13%,-1%,-5%,1%
O=C1/C(=C/c2cccc(F)c2)Oc2cc(O)ccc21,29%,?,5%,?,-1%
Cc1c(C(=O)NCc2ccco2)oc2ccccc12,14µM*,24%,5%,2%,0%
COc1ccc(NC(=O)CNC(c2ccccc2)c2ccccc2)cc1,-1%,-6%,-10%,5%,16%
CSc1ccc(CCNC(=O)c2nn(C)c3c2CS(=O)(=O)c2ccccc2-3)cc1,0%,26µM*,1%,-10%,-6%
CCOc1ccc(Sc2cc(C(=O)NCCCOC)c3ccccc3n2)cc1,5%,nt,0%,nt,4%
CC1CCN(Cc2c(C(=O)N/N=C/c3cc(Br)ccc3O)nnn2-c2nonc2N)CC1,-1%,2.6µM*,-10%,?,4%
COc1cccc2cc(C(=O)N3CC(C)OC(C)C3)c(=O)oc12 (stereo not drawn),0%,3%,15%,2%,5%
COc1ccccc1NCC(=O)c1ccc(Cl)cc1,4%,0%,-2%,5%,46µM*
Cc1ccccc1-c1cnc(C(O)c2ccc(-c3ccccc3)cc2)[nH]1 (stereo not drawn),3%,nt,nt,nt,nt
O=C(CCCOc1ccc(Br)cc1)Nc1ccc(S(=O)(=O)N2CCOCC2)cc1,3%,?,1%,15µM*,-3%
CCCn1c(SCC(=O)Nc2ccccc2C(=O)OC)nc2c1c(=O)n(C)c(=O)n2C,0%,2%,-1%,5%,3%
COC(=O)c1ccc(Cl)cc1N(Cc1c(F)cccc1Cl)S(C)(=O)=O,0%,-18%,?,18µM*,1%
CCOC(=O)c1c(NC(=O)C(=O)N/N=C/c2ccc(OCC)cc2)sc2c1CCCCC2,0%,-2%,-2%,15%,6%
COc1ccc(OC)c(-c2noc(N3CCN(c4cc(C)ccc4C)CC3)n2)c1,0%,nt,-3%,3%,4%
